# Bioassay records (PubChem)
# VLA-4 inh – inhibition in a human VLA-4 binding assay. actives 0.2% (n = 330,000). inhibition, % (about 7 µM as worked out from the volumes in the protocol). VLA-4 expressing cells, ligand binding flow cytometry. P13612; in the data active = inhibition above about 50%
# LAP4-GFP MLPCN – alters LAP4-GFP fluorescence in TOR pathway yeast screen; S. cerevisiae LAP4-GFP multiplex, flow cytometry GFP, 3 h; median GFP as percent of DMSO wells; GFP response vs DMSO, % at 10 µM; actives 0.34% (n = 320,000);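 active = GFP response vs DMSO above a set limit, about the screen mean plus 3 SD, cut at about 150% in these data; inconclusive = under 70 cell events counted for the yeast strain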
# RPL19A TOR yeast – alters RPL19A-GFP fluorescence in TOR pathway yeast screen; percent response vs DMSO, % at 10 µM; actives 0.3% (n = 330,000); AID 2025; S. cerevisiae RPL19A-GFP strain, flow cytometry, 3 h; active compounds read low;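 active = percent response vs DMSO below 50%; inconclusive = fewer than 70 events counted for the yeast strain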;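 also: median channel GFP fluorescence of the barcoded RPL19A-GFP strain; ratio of sample median GFP to plate DMSO average so 100% = DMSO; lower means less RPL19A-GFP as with rapamycin TOR inhibition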
# AGP1-GFP MLPCN – yeast TOR pathway AGP1-GFP modulation. actives 0.02% (n = 320,000). S. cerevisiae AGP1-GFP multiplex flow cytometry, 3 h; GFP as percent of DMSO wells. GFP response vs DMSO, % at 10 µM;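 active = GFP response relative to DMSO above a set limit, near screen average plus 3 SD, cut at about 150% in these data; inconclusive = fewer than 70 cells counted for the yeast strain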;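 also: median GFP channel fluorescence of the gated AGP1 strain per well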
# CIT2 TOR yeast – alters CIT2-GFP fluorescence in TOR pathway yeast screen; S. cerevisiae CIT2-GFP strain, flow cytometry, 3 h; 100 means same as DMSO wells; GFP response vs DMSO, % at 10 µM; actives 0.065% (n = 320,000); AID 2029;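 active = GFP response relative to DMSO above a set limit, near the screen mean plus 3 SD, cut at about 150% in these data; inconclusive = Fewer than 70 cells measured for a yeast strain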;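 also: ratio of well median GFP fluorescence to mean of DMSO wells on the plate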
# MEP2 TOR yeast – modulators of TOR pathway MEP2-GFP in S. cerevisiae; S. cerevisiae MEP2-GFP strain, flow cytometry GFP, 3 h; 100% = DMSO control level; GFP response vs DMSO, % at 10 µM; actives 0.51% (n = 330,000);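 active = GFP response versus DMSO above a set limit, roughly screen mean plus 3 SD, cut at about 180% in these data; inconclusive = fewer than 70 cells counted for a yeast strain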;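 also: median GFP fluorescence of the barcode-gated MEP2-GFP cells per well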
# VLA-4 allo CP – confirmation of allosteric modulators of human VLA-4 integrin; shares compounds with VLA-4 inh; U937 cells, HUTS-21 LIBS mAb binding, flow cytometry; LDV ligand present at threefold Kd; inhibition, % at 6.7 µM; actives 2% (n = 1,300); in the data active = inhibition above about 40%;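 also: 0% = ligand without compound and 100% = no ligand background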
# * hit, by the source's call; u = inconclusive; x = no result given; ! = a repeat was not active. The list is not random: actives were taken first. Their share in the collection is about 1.1%.
SMILES,VLA-4 inh,LAP4-GFP MLPCN,RPL19A TOR yeast,AGP1-GFP MLPCN,CIT2 TOR yeast,MEP2 TOR yeast,VLA-4 allo CP
CN(C)c1cc[n+](CC(=O)Nc2cccc([N+](=O)[O-])c2)cc1,1,102,101,97,97,103,x
Cc1ccc(N(CC(=O)NC2CCCCC2)C(=O)CNC(=O)c2ccco2)c(C)c1,0,90,100,92,108,109,x
COc1ccccc1/C=N/NC(=O)CCn1cnc2ccccc21,58*,98,100,100,102,107,-1
CCOc1ncnc2c1[nH]c1ccccc12,28,119,95,98,86,94,14
CC1=C(CC(=O)O)c2cc(F)ccc2/C1=C/c1ccc(S(C)=O)cc1 (stereo not drawn),10,97,94,86,82,102,x
COc1ccc(CCNc2ncnc3c2oc2ccccc23)cc1OC,12,115,94,92,91,98,x
O=C(CCCSc1ccc(Cl)cc1)Nc1cc(S(=O)(=O)N2CCOCC2)ccc1O,-18,115,101,105,101,93,x
COc1ccc(C2=Nn3c(nnc3-c3ccc(OC)cc3)SC2)cc1,54*,91,98,93,82,86,33
Cc1cc(C)n(-c2nc(NC(C)(C)C)nc(NC(C)(C)C)n2)n1,4,96,107,110,108,102,x
COc1ccc(Br)cc1S(=O)(=O)n1c([N+](=O)[O-])cnc1C,45,90,104,96,97,102,-13
CC(NC(=O)COc1ccc(S(=O)(=O)N2CCOCC2)cc1)c1ccccc1 (stereo not drawn),41,95,91,92,94,99,x
COc1cccc(CNC(=O)Cn2c(=O)oc3ccccc32)c1OC,38,104,101,92,93,100,-5
N#CCC(=O)Nc1ccc(C(=O)OCC(=O)N=c2sccn2Cc2ccccc2Cl)cc1,-3,99,90,95,89,94,x
COC(=O)CC1C(=O)NCCN1C(=S)Nc1ccccc1Cl (stereo not drawn),53*,98,97,99,102,97,2
N#Cc1ccccc1S(=O)(=O)N1CCN(C(=O)C2CCC2)CC1,8,95,90,100,95,93,x
COc1ccc(C(CNC(=O)Cc2ccc(-c3ccccc3)cc2)N(C)C)cc1 (stereo not drawn),11,90,101,97,102,109,x
COc1cc(NC(=O)N2CCNC2=O)cc(C(=O)Nc2cccc(C(F)(F)F)c2)c1,14,91,96,100,98,92,14
COc1ccc(-c2nc(C)ncc2-c2ccc(Cl)cc2)c(O)c1,68*,98,107,97,101,100,21
Cc1ccc(C(C(=O)NCCc2ccccc2)N(C(=O)c2csnn2)C2CC2)o1 (stereo not drawn),54*,104,98,102,104,139,6
O=C(O)c1cccc(-n2sc3ccccc3c2=O)c1,-13,102,94,100,100,93,x
COc1cc(NC(=O)c2ccno2)cc(C(=O)Nc2cccc(C(F)(F)F)c2)c1,10,102,102,105,102,103,x
N#Cc1c(SCC(=O)O)nc(-c2ccccc2)c2c1CCCC2,94*,98,97,91,92,97,0
Cc1cc2c(cc1C)C(c1ccccc1OC(C)C)CC(=O)N2 (stereo not drawn),3,97,104,107,106,108,-5
Cc1ccc2c([N+](=O)[O-])c(C)ccc2n1,51*,91,99,103,99,102,-1
OC1C(O)C(O)C(O)C(O)C1O (stereo not drawn),51*!,98,102,94,85,101,3
SMILES,VLA-4 inh,LAP4-GFP MLPCN,RPL19A TOR yeast,AGP1-GFP MLPCN,CIT2 TOR yeast,MEP2 TOR yeast,VLA-4 allo CP
Cc1cccc(OCCCC(=O)Nc2ccc(S(=O)(=O)Nc3nccs3)cc2)c1C,27,96,104,101,98,99,x
NC(=O)CSc1oc(-c2ccco2)nc1S(=O)(=O)c1ccccc1,3,96,108,102,101,93,x
NC(=O)c1ccccc1NC(=O)c1cc(S(=O)(=O)N2CCCCC2)ccc1N1CCOCC1,6,98,94,91,89,99,-4
O=C(CSc1nnc(Cc2cc(=O)[nH]c(=O)[nH]2)n1-c1ccccc1)N1CCCC1,-1,98,98,98,97,100,1
COc1ccc(S(=O)(=O)NCC(=O)O)cc1C(=O)NC1CCCCC1,41,90,102,96,96,98,-7
CCCCCCOC(=O)C(C#N)c1nc2ccccc2nc1N1CCOCC1 (stereo not drawn),3,92,105,99,x,93,x
Cn1c(=N)n(CC(O)c2cccc3ccccc23)c2ccccc21 (stereo not drawn),51*,97,98,100,91,95,-8
CN(Cc1ccccc1)C(=O)CN(C)S(=O)(=O)c1ccc(F)cc1,10,96,106,79,69,105,0
CCOc1ccc(-c2nnc3ccc(SCC(=O)N4CCCCC4)nn23)cc1,18,99,104,108,109,102,-1
O=C(Nc1ccccc1)c1cc(S(=O)(=O)N2CCCCC2)ccc1N1CCOCC1,19,109,98,100,94,108,0
COCCOc1ccc(C(F)(F)F)cc1NC(=O)COC(=O)C12CC3CC(CC(O)(C3)C1)C2,18,108,96,102,111,97,x
O=C1CCc2ccc(NC(=O)C3CC3)cc2N1,55*,112,121,110,107,107,-9
Cc1ccccc1Oc1ccc(NC(=O)C2CC=CCC2C(=O)O)cc1 (stereo not drawn),54*,93,98,94,97,98,5
Cc1ccc(NC(=O)C2CCN(C(=O)c3ccc(F)cc3)CC2)nc1,1,107,102,106,101,104,-2
CC(C(=O)NCC1CCCCC1)N1CCN(S(=O)(=O)/C=C/c2ccccc2)CC1 (stereo not drawn),40,90,104,97,93,100,1
COc1ccc(OC)c(C(=O)COC(=O)CNC(=O)C2CCCCC2)c1,60*,101,101,104,101,104,-8
CCC(=O)c1cn(CC(=O)Nc2ccccc2F)c2ccccc12,11,81,103,92,98,104,3
COc1ccccc1-c1nc2cc(Cl)ccc2c(=O)n1O,-6,91,102,101,100,97,x
CC(C)N1CCc2c(sc(NC(=S)NC(=O)c3ccccc3)c2C#N)C1,-146,99,104,101,117,122,x
